Results from PubChem BioAssay (NCI).
About 79,000 compounds went through this panel and 15% of them were active in at least one assay; those are over-represented in the sample as a whole. Unmarked numbers belong to inactive results. Activity calls are given as the source filed them. Cut-off read from the data, not from the text of the source: active = growth inhibition above about 70%; inactive = the rest.

Key:
[1] = NCI Yeast Anticancer Drug Screen. Data for the rad50 strain (AID 155);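 note: 0% = growth of vehicle-only cultures of the same strain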; conditions: S. cerevisiae rad50 strain growth inhibition, active compounds read high
How it was run: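 A DNA repair-deficient yeast mutant serves as the test organism; compound-induced growth inhibition is calculated against vehicle-treated cells.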

[2] = NCI Yeast Anticancer Drug Screen. Data for the mec2-1 strain (AID 157); conditions: S. cerevisiae mec2-1 strain, active compounds read high
How it was run: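 mec2-1 yeast strain, carrying an alteration in DNA damage repair or cell cycle control, was exposed to compounds; growth inhibition was measured relative to vehicle-treated controls.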

[3] = NCI Yeast Anticancer Drug Screen. Data for the sgs1 mgt1 strain (AID 161);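 note: 0% = growth of cultures given vehicle only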; conditions: S. cerevisiae sgs1 mgt1 strain, active compounds read high
How it was run: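 Yeast cells carrying a defined DNA-repair defect were exposed to test compounds. Growth inhibition was measured relative to vehicle-treated controls.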

[4] = NCI Yeast Anticancer Drug Screen. Data for the cln2 rad14 strain (AID 165);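 note: 0% = growth equal to vehicle treated cultures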; conditions: S. cerevisiae cln2 rad14 strain, active compounds read high
How it was run: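 Yeast carrying cln2 and rad14 alterations (cell cycle control and DNA damage repair) were exposed to compounds. Growth inhibition was measured against vehicle-treated controls.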

[5] = NCI Yeast Anticancer Drug Screen. Data for the bub3 strain (AID 167); conditions: S. cerevisiae bub3 mutant strain, active compounds read high
How it was run: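 Inhibition values come from growth of compound-treated mutant yeast normalised to vehicle-treated controls.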

[6] = NCI Yeast Anticancer Drug Screen. Data for the mlh1 rad18 strain (AID 175); conditions: S. cerevisiae mlh1 rad18 strain growth inhibition, active compounds read high
How it was run: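 Growth inhibition of the yeast strain was measured after compound exposure and expressed relative to vehicle-treated controls. The strain carries defined defects in DNA damage repair.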

[7] = at 5.0 µM (retest, dose inferred, filed as 0.5)
[8] = at 50.0 µM (retest, dose inferred, filed as 5.0)

Row | Compound | growth inhibition [1, 7] [%] | growth inhibition [1, 8] | growth inhibition ([1]; at 50.0 µM) | growth inhibition [2, 7] | growth inhibition [2, 8] | growth inhibition ([2]; at 50.0 µM) | growth inhibition [3, 7] [%] | growth inhibition [3, 8] | growth inhibition ([3]; at 50.0 µM) | growth inhibition [4, 7] [%] | growth inhibition [4, 8] | growth inhibition ([4]; at 50.0 µM) | growth inhibition [5, 7] | growth inhibition [5, 8] | growth inhibition ([5]; at 50.0 µM) | growth inhibition [6, 7] [%] | growth inhibition [6, 8] | growth inhibition ([6]; at 50.0 µM)
1 | Cc1n[n+]([O-])c(C)cc1[N+](=O)[O-] | 0 | 50% | 93.7% (active) | 4% | 32% | 44.6% | 17 | 87% (active) | 85.6% (active) | -5 | 42% | 76.5% (active) | -8% | 16% | 65% | 58 | 94% (active) | 92.2% (active)
2 | CCOc1c(N=Nc2ccccc2OC)c(-c2ccccc2)nn1C(N)=S | 10 | 38% | 67% | 1% | 35% | 63% | 26 | 61% | 76.1% (active) | -8 | 20% | 44% | -1% | 29% | 26.8% | 2 | 39% | 53.4%
3 | Cc1occc1C(=S)Nc1ccc(Cl)c(/C=N/OC(C)C)c1 | 12 | 83% (active) | 77.5% (active) | 13% | 77% (active) | 59.2% | 13 | 80% (active) | 71.3% (active) | 24 | 81% (active) | 75.6% (active) | 22% | 86% (active) | 73.5% (active) | 17 | 91% (active) | 77.8% (active)
4 | CCc1ccccc1NC(=O)C(C#N)C1=C(Cl)C(=O)c2ccccc2C1=O (configuration not stated) | 53 | 98% (active) | 97.2% (active) | 71% (active) | 98% (active) | 98.7% (active) | 51 | 98% (active) | 97.3% (active) | 20 | 98% (active) | 50.9% | 94% (active) | 98% (active) | 97.3% (active) | 44 | 97% (active) | 98.1% (active)
5 | N#CC1(C#N)C(C#N)(C#N)C12CCC2 | 4 | 87% (active) | 35.2% | 6% | 88% (active) | 49.8% | 6 | 91% (active) | 50.6% | 0 | 65% | -2.45% | 7% | 96% (active) | 70% (active) | 2 | 96% (active) | 83.8% (active)
6 | CC(=O)N/N=C/c1ccc([N+](=O)[O-])o1 | 13 | 34% | 70.2% (active) | 2% | 22% | 43.1% | 12 | 50% | 81.8% (active) | 5 | 13% | 35.5% | 5% | 22% | 58.5% | 17 | 61% | 84.8% (active)
7 | CCCCCc1cccc(CC(=O)OCC)n1 | -161 | -149% | -14.7% | -50% | -57% | -15.3% | -66 | -69% | -12.7% | -58 | -80% | 26.9% | -66% | -42% | -12.3% | -127 | -132% | -6.15%
8 | CCN(CC)CCSCCCNc1cc(OC)cc2cccnc12 | -1 | 24% | 67.5% | 6% | 29% | 59.6% | 13 | 54% | 71% (active) | 8 | 32% | 78% (active) | 10% | 54% | 54% | 7 | 28% | 65.3%
9 | COc1ccccc1NC(=O)CSC(N)=O | 5 | 24% | 71% (active) | 4% | 42% | 61.8% | 3 | 24% | 92.5% (active) | 5 | 7% | 58% | 4% | 66% | 88.2% (active) | 2 | 21% | 74% (active)
10 | COc1ccc2c(c1)Cc1ccccc1C2=O | 14 | 34% | 15.8% | 3% | 8% | 4% | 0 | 1% | 6.75% | 1 | 3% | -0.35% | 75% (active) | 85% (active) | 40.6% | 2 | 14% | 9.1%
11 | COc1cc2c(cc1OC)NCC1COc3c(ccc(OC)c3OC)C1=N2 (configuration not stated) | 12 | 14% | -44.9% | 14% | 8% | -6.65% | 15 | 17% | -18.4% | 19 | 17% | 11.1% | 17% | 22% | 16% | 12 | 24% | -37.8%
12 | COC(=O)C(=[N+]=[N-])C(=O)c1ccc(Cl)cc1 | 2 | 30% | 81% (active) | 2% | 13% | 96.2% (active) | 2 | 40% | 50.7% | 0 | 19% | 44.4% | -14% | -14% | 28.9% | -3 | 18% | 40.5%
13 | Nc1ccc(-c2nc3ccccc3s2)cc1I | 34 | 71% (active) | 84.3% (active) | 20% | 74% (active) | 89.1% (active) | 44 | 88% (active) | 87.3% (active) | 50 | 68% | 86.2% (active) | 53% | 95% (active) | 84.2% (active) | 27 | 77% (active) | 84% (active)
14 | CC(C)(Br)C(Br)C(=O)C(Br)C(C)(C)Br (configuration not stated) | -1 | 8% | 52.2% | -2% | 26% | 48.6% | -4 | 31% | 63.6% | -2 | 15% | -7.9% | -2% | 40% | 19.6% | -1 | 31% | 69%
15 | CC(=O)c1ccc2sc3ccccc3c2c1 | -92 | 96% (active) | 96% (active) | -45% | 72% (active) | 57.6% | -59 | 88% (active) | 70.2% (active) | -52 | 86% (active) | 33.4% | -51% | 85% (active) | 88% (active) | -120 | 92% (active) | 88.3% (active)
16 | CCCCCCCCCCCCCCCCCC(=O)OCCOCCO | -12 | -16% | -2.4% | -22% | -46% | -0.25% | -10 | -23% | -2.7% | -33 | -21% | 60.8% | -27% | -24% | -13.3% | -28 | -25% | -21.6%
17 | COc1ccc(/C=C2\CCCc3ccccc3C2=O)cc1 | -3 | 33% | 60.2% | 2% | 86% (active) | 53.3% | 9 | 86% (active) | 77.7% (active) | -12 | -3% | 20% | 64% | 90% (active) | 80.4% (active) | 5 | 81% (active) | 62.2%
18 | CC1=C(\C=C/C(C)=N/N=C(C)\C=C\C2=C(C)CCCC2(C)C)C(C)(C)CCC1 | 3 | 31% | 70.8% (active) | 9% | 52% | 28.7% | 27 | 51% | 71% (active) | 3 | 7% | 28.2% | -2% | 4% | 23.7% | 24 | 49% | 44.2%
19 | CCCCN(CCCC)CC(O)c1cc(-c2ccc(Cl)cc2)nc2c(Cl)cccc12 (configuration not stated) | 1 | 6% | 99% (active) | -2% | 1% | 99.5% (active) | 1 | 12% | 99.2% (active) | -3 | -13% | 98.5% (active) | -4% | 0% | 98.8% (active) | -3 | -4% | 99.3% (active)
